Source: paper PMC5540273 (PLoS ONE, 2017)

System: PLK2
Conditions: concentration: 1 μM, replicates: in singlicate; n = 1
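Further: KINOMEscan kinase panel screen.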

SMILES	%Inh [%]
Clc1cc(Nc2ncnc3cc[nH]c23)ccc1OCc1ccccn1	23
COc1cc2ncnc(Nc3ccc(OCc4ccccc4Br)c(Cl)c3)c2cc1OC.Cl [GI261590]	0
CCCc1ccc(S(=O)(=O)NC2CCN(c3ccnc(Nc4ccc(OC)cc4)n3)C2)cc1 (stereo not shown) [GSK1379737]	0
C[C@H]1CC[C@@H](C(=O)Nc2ccccc2)CN1c1cc(-c2ccc3c(N)n[nH]c3c2)nc(N)n1 [GSK2283293]	4
Fc1ccc(Nc2nccc(-c3c(-c4ccc(Cl)cc4)nn4ncccc34)n2)cc1F [GW829058]	36
COc1ccc(-c2oc3ncnc(N)c3c2-c2ccc(OC)cc2)cc1 [SB-589132]	0
Nc1nc(-c2ccc3c(N)n[nH]c3c2)cc(N2CCC[C@@H](C(=O)Nc3ccccc3)C2)n1.O=C(O)C(F)(F)F.O=C(O)C(F)(F)F [GSK2288359]	0
CS(=O)(=O)CCNCc1ccc(-c2ccc3ncnc(Nc4ccc(OCc5ccccc5)c(Cl)c4)c3c2)o1.Cl [GW574783]	0
CNc1nccc(-c2c(-c3ccc(F)cc3)ncn2C2CCN(C)CC2)n1 [SB-222903]	0
Cl.O=S(=O)(c1cccc(F)c1)c1ccc(Nc2ncnc3cc(Br)sc23)cc1Cl [GSK306886]	0
Cl.c1ccc(Cn2ccc3cc(Nc4ncnc5ccccc45)ccc32)cc1 [GW275568]	0
FC(F)(F)c1ccc(-c2cc(-c3c[nH]nc3-c3ccccn3)ccn2)cc1 [GW599550]	0
CC(C)(C)c1ccc(-n2cnc3c(N)ncnc32)cc1 [SKF-97263]	0
Nc1nccc2scc(-c3ccc4c(c3)CCN4C(=O)Cc3cc(F)ccc3F)c12 [GSK2587663]	0
NC(=O)c1sc(-n2cnc3ccccc32)cc1OCc1ccccc1F [GSK1024306]	99
O=C(NCCCN1CCCC1=O)c1cnc(NCc2cc(Cl)ccc2Cl)nc1NC1CCNCC1	0
CN1CCC(n2cnc(-c3ccc(F)cc3)c2-c2ccnc(NC3CCNCC3)n2)CC1 [SB-229482]	0
O=C(Nc1n[nH]c2nc(-c3ccco3)c(Br)cc12)c1ccc(CN2CCCC2)cc1.O=C(O)[C@H](O)[C@@H](O)C(=O)O [SB-742352]	0

SMILES	%Inh [%]
FC(F)(F)c1ccc(-c2nn3ncccc3c2-c2ccnc(Nc3cccc(C(F)(F)F)c3)n2)cc1 [GW828205]	0
COc1ccc(NC(=O)Nc2ccc(C)c(-c3ccc(C(=O)Nc4ccncc4)cc3)c2)cc1 [GSK1398475]	0
Cl.Fc1ccccc1COc1ccc(Nc2ncnc3ccc(-c4nnc(C(F)(F)F)o4)cc23)cc1Cl [GW424170]	0
CCC(CC)(CC)n1cnc2c(N)ncnc21 [SKF-97620]	32
Cn1ccc2ncnc(Oc3ccc(NC(=O)Nc4cccnc4)c(Cl)c3)c21	5
Cl.c1ccc(Cn2ncc3cc(Nc4ncnc5ccccc45)ccc32)cc1 [GW273749]	0
Cc1ccc(O)cc1Nc1cc(C(F)(F)F)nc2ccc(-c3ccncc3)cc12 [GW630823]	1
Cn1ccc2ncnc(Nc3ccc(Oc4cccc(Cl)c4)c(Cl)c3)c21	30
Clc1ccc(-c2cc(-c3c[nH]nc3-c3ccccn3)ccn2)cc1 [GW681251]	0
COC(=O)c1cccc(NC(=O)NCCNc2ccnc(Nc3ccc(F)cc3)n2)c1 [GSK1379883]	0
C[C@@H]1CCN(C(=O)CO)C[C@@H]1N(C)c1ncnc2[nH]ccc12	0
COc1ccc(NC(=O)c2ccc(-c3cc(-c4nnc(C)o4)ccc3C)cc2)cc1 [GW595885]	0
CC(C)N1CCC(n2cnc(-c3ccc(F)cc3)c2-c2ccnc(N)n2)CC1 [SB-223132]	0
Oc1ccc2ncnc(Nc3ccc(OCc4ccccc4)cc3)c2c1 [GI262866]	0
CC(=O)Nc1n[nH]c2ncc(-c3ccccc3)cc12 [SB-548492]	27
CCc1nc(-c2cccc(C)c2)c(-c2ccnc(NC(=O)c3ccccc3)c2)s1	5
OCCOCCn1ccc2ncnc(Nc3ccc(Oc4cccc(Cl)c4)c(Cl)c3)c21	0

System: PLK3
Conditions: concentration: 1 μM, replicates: in singlicate; n = 1

SMILES	%Inh [%]
Clc1cc(Nc2ncnc3cc[nH]c23)ccc1OCc1ccccn1	25
COc1cc2ncnc(Nc3ccc(OCc4ccccc4Br)c(Cl)c3)c2cc1OC.Cl [GI261590]	0
CCCc1ccc(S(=O)(=O)NC2CCN(c3ccnc(Nc4ccc(OC)cc4)n3)C2)cc1 (stereo not shown) [GSK1379737]	0
C[C@H]1CC[C@@H](C(=O)Nc2ccccc2)CN1c1cc(-c2ccc3c(N)n[nH]c3c2)nc(N)n1 [GSK2283293]	0
Fc1ccc(Nc2nccc(-c3c(-c4ccc(Cl)cc4)nn4ncccc34)n2)cc1F [GW829058]	20
COc1ccc(-c2oc3ncnc(N)c3c2-c2ccc(OC)cc2)cc1 [SB-589132]	0
Nc1nc(-c2ccc3c(N)n[nH]c3c2)cc(N2CCC[C@@H](C(=O)Nc3ccccc3)C2)n1.O=C(O)C(F)(F)F.O=C(O)C(F)(F)F [GSK2288359]	3
CS(=O)(=O)CCNCc1ccc(-c2ccc3ncnc(Nc4ccc(OCc5ccccc5)c(Cl)c4)c3c2)o1.Cl [GW574783]	0
CNc1nccc(-c2c(-c3ccc(F)cc3)ncn2C2CCN(C)CC2)n1 [SB-222903]	4
Cl.O=S(=O)(c1cccc(F)c1)c1ccc(Nc2ncnc3cc(Br)sc23)cc1Cl [GSK306886]	0
Cl.c1ccc(Cn2ccc3cc(Nc4ncnc5ccccc45)ccc32)cc1 [GW275568]	0
FC(F)(F)c1ccc(-c2cc(-c3c[nH]nc3-c3ccccn3)ccn2)cc1 [GW599550]	0
CC(C)(C)c1ccc(-n2cnc3c(N)ncnc32)cc1 [SKF-97263]	0
Nc1nccc2scc(-c3ccc4c(c3)CCN4C(=O)Cc3cc(F)ccc3F)c12 [GSK2587663]	0
NC(=O)c1sc(-n2cnc3ccccc32)cc1OCc1ccccc1F [GSK1024306]	98.8
O=C(NCCCN1CCCC1=O)c1cnc(NCc2cc(Cl)ccc2Cl)nc1NC1CCNCC1	0
CN1CCC(n2cnc(-c3ccc(F)cc3)c2-c2ccnc(NC3CCNCC3)n2)CC1 [SB-229482]	0
O=C(Nc1n[nH]c2nc(-c3ccco3)c(Br)cc12)c1ccc(CN2CCCC2)cc1.O=C(O)[C@H](O)[C@@H](O)C(=O)O [SB-742352]	0

SMILES	%Inh [%]
FC(F)(F)c1ccc(-c2nn3ncccc3c2-c2ccnc(Nc3cccc(C(F)(F)F)c3)n2)cc1 [GW828205]	18
COc1ccc(NC(=O)Nc2ccc(C)c(-c3ccc(C(=O)Nc4ccncc4)cc3)c2)cc1 [GSK1398475]	0
Cl.Fc1ccccc1COc1ccc(Nc2ncnc3ccc(-c4nnc(C(F)(F)F)o4)cc23)cc1Cl [GW424170]	0
CCC(CC)(CC)n1cnc2c(N)ncnc21 [SKF-97620]	21
Cn1ccc2ncnc(Oc3ccc(NC(=O)Nc4cccnc4)c(Cl)c3)c21	11
Cl.c1ccc(Cn2ncc3cc(Nc4ncnc5ccccc45)ccc32)cc1 [GW273749]	2
Cc1ccc(O)cc1Nc1cc(C(F)(F)F)nc2ccc(-c3ccncc3)cc12 [GW630823]	0
Cn1ccc2ncnc(Nc3ccc(Oc4cccc(Cl)c4)c(Cl)c3)c21	24
Clc1ccc(-c2cc(-c3c[nH]nc3-c3ccccn3)ccn2)cc1 [GW681251]	0
COC(=O)c1cccc(NC(=O)NCCNc2ccnc(Nc3ccc(F)cc3)n2)c1 [GSK1379883]	0
C[C@@H]1CCN(C(=O)CO)C[C@@H]1N(C)c1ncnc2[nH]ccc12	12
COc1ccc(NC(=O)c2ccc(-c3cc(-c4nnc(C)o4)ccc3C)cc2)cc1 [GW595885]	0
CC(C)N1CCC(n2cnc(-c3ccc(F)cc3)c2-c2ccnc(N)n2)CC1 [SB-223132]	0
Oc1ccc2ncnc(Nc3ccc(OCc4ccccc4)cc3)c2c1 [GI262866]	0
CC(=O)Nc1n[nH]c2ncc(-c3ccccc3)cc12 [SB-548492]	25
CCc1nc(-c2cccc(C)c2)c(-c2ccnc(NC(=O)c3ccccc3)c2)s1	9
OCCOCCn1ccc2ncnc(Nc3ccc(Oc4cccc(Cl)c4)c(Cl)c3)c21	0
